# Experimental data taken from the supplement of paper PMC8975748.
# Where a name gives a salt, the structure may show the parent alone. ± gives the standard deviation of the averaged measurements.
# How the values were obtained:
# [1] = system: Saccharomyces cerevisiae BY4741 SeMeCo community; experiment: mean cell size (pixel area) (pixels); higher = larger cells; details: 10 µM; 24 h; SM minimal medium
# Outline: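 Plates of 384 wells were acoustically predosed with drug at a final 10 µM in SM medium, and 70 µl of a Saccharomyces cerevisiae BY4741 preculture diluted from OD600 = 1.0 to OD600 = 0.3 was added for 24 h. The yeast formed a four-plasmid fluorescent community in which each plasmid complements one auxotrophy and carries a fluorescent marker. Fixed cells were imaged by automated confocal microscopy and analysed in Harmony for mean cell pixel area per well. Values are means of 3 replicates. Same SeMeCo high-content imaging drug screen: Selleck FDA-approved drugs at 10 µM, 24 h in SM medium, 384-well plates, 3 replicates.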
# [2] = system: Saccharomyces cerevisiae BY4741 SeMeCo community; experiment: z-score of prototroph abundance vs DMSO median; higher = larger share of this subpopulation than in DMSO controls; details: 10 µM; 24 h; SM minimal medium; subpopulation (auxotrophy): Prototroph
# Outline: (§1)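 Automated confocal microscopy of paraformaldehyde-fixed cells was used to follow a Saccharomyces cerevisiae BY4741 community carrying four plasmids, each restoring one auxotrophy and encoding a distinct fluorescent protein. The community was pre-grown overnight to OD600 1.0, diluted to 0.3, and added at 70 µl to 384-well plates acoustically predosed with library drugs (10 µM final) for 24 h of growth in minimal SM medium. Single-auxotroph fluorescent strains set thresholds and autofluorescence correction, and each subpopulation's abundance was scored as a z-score against the vehicle-well median.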
# [3] = system: Saccharomyces cerevisiae BY4741 SeMeCo community; experiment: z-score of subpopulation abundance vs DMSO median, subpopulation auxotrophic for L; higher = larger share of this subpopulation than in DMSO controls; details: 10 µM; 24 h; SM minimal medium; subpopulation (auxotrophy): L
# Outline: as §1
# [4] = system: Saccharomyces cerevisiae BY4741 SeMeCo community; experiment: z-score of subpopulation abundance vs DMSO median, subpopulation auxotrophic for U; higher = larger share of this subpopulation than in DMSO controls; details: 10 µM; 24 h; SM minimal medium; subpopulation (auxotrophy): U
# Outline: as §1
# [5] = system: Saccharomyces cerevisiae BY4741 SeMeCo community; experiment: z-score of subpopulation abundance vs DMSO median, subpopulation auxotrophic for H; higher = larger share of this subpopulation than in DMSO controls; details: 10 µM; 24 h; SM minimal medium; subpopulation (auxotrophy): H
# Outline: as §1
# [6] = system: Saccharomyces cerevisiae BY4741 SeMeCo community; experiment: z-score of subpopulation abundance vs DMSO median, subpopulation auxotrophic for LU; higher = larger share of this subpopulation than in DMSO controls; details: 10 µM; 24 h; SM minimal medium; subpopulation (auxotrophy): LU
# Outline: as §1
# [7] = system: Saccharomyces cerevisiae BY4741 SeMeCo community; experiment: z-score of subpopulation abundance vs DMSO median, subpopulation auxotrophic for LM; higher = larger share of this subpopulation than in DMSO controls; details: 10 µM; 24 h; SM minimal medium; subpopulation (auxotrophy): LM
# Outline: as §1
# [8] = system: Saccharomyces cerevisiae BY4741 SeMeCo community; experiment: z-score of subpopulation abundance vs DMSO median, subpopulation auxotrophic for HM; higher = larger share of this subpopulation than in DMSO controls; details: 10 µM; 24 h; SM minimal medium; subpopulation (auxotrophy): HM
# Outline: as §1
# [9] = system: Saccharomyces cerevisiae BY4741 SeMeCo community; experiment: z-score of subpopulation abundance vs DMSO median, subpopulation auxotrophic for HU; higher = larger share of this subpopulation than in DMSO controls; details: 10 µM; 24 h; SM minimal medium; subpopulation (auxotrophy): HU
# Outline: as §1
# [10] = system: Saccharomyces cerevisiae BY4741 SeMeCo community; experiment: z-score of subpopulation abundance vs DMSO median, subpopulation auxotrophic for UM; higher = larger share of this subpopulation than in DMSO controls; details: 10 µM; 24 h; SM minimal medium; subpopulation (auxotrophy): UM
# Outline: as §1
# [11] = system: Saccharomyces cerevisiae BY4741 SeMeCo community; experiment: z-score of subpopulation abundance vs DMSO median, subpopulation auxotrophic for HLU; higher = larger share of this subpopulation than in DMSO controls; details: 10 µM; 24 h; SM minimal medium; subpopulation (auxotrophy): HLU
# Outline: as §1
# [12] = system: Saccharomyces cerevisiae BY4741 SeMeCo community; experiment: z-score of subpopulation abundance vs DMSO median, subpopulation auxotrophic for HLM; higher = larger share of this subpopulation than in DMSO controls; details: 10 µM; 24 h; SM minimal medium; subpopulation (auxotrophy): HLM
# Outline: as §1
# [13] = system: Saccharomyces cerevisiae BY4741 SeMeCo community; experiment: z-score of subpopulation abundance vs DMSO median, subpopulation auxotrophic for HUM; higher = larger share of this subpopulation than in DMSO controls; details: 10 µM; 24 h; SM minimal medium; subpopulation (auxotrophy): HUM
# Outline: as §1
# [14] = system: Saccharomyces cerevisiae BY4741 SeMeCo community; experiment: z-score of subpopulation abundance vs DMSO median, subpopulation auxotrophic for LUM; higher = larger share of this subpopulation than in DMSO controls; details: 10 µM; 24 h; SM minimal medium; subpopulation (auxotrophy): LUM
# Outline: as §1
# [15] = system: Saccharomyces cerevisiae BY4741 SeMeCo community; experiment: z-score of subpopulation abundance vs DMSO median, subpopulation auxotrophic for HL; higher = larger share of this subpopulation than in DMSO controls; details: 10 µM; 24 h; SM minimal medium; subpopulation (auxotrophy): HL
# Outline: as §1
# [16] = system: Saccharomyces cerevisiae BY4741 SeMeCo community; experiment: z-score of subpopulation abundance vs DMSO median, subpopulation auxotrophic for HLUM; higher = larger share of this subpopulation than in DMSO controls; details: 10 µM; 24 h; SM minimal medium; subpopulation (auxotrophy): HLUM
# Outline: as §1
SMILES,mean cell size [1],z-score of prototroph abundance [2],z-score of subpopulation abundance [3],z-score of subpopulation abundance [4],z-score of subpopulation abundance [5],z-score of subpopulation abundance [6],z-score of subpopulation abundance [7],z-score of subpopulation abundance [8],z-score of subpopulation abundance [9],z-score of subpopulation abundance [10],z-score of subpopulation abundance [11],z-score of subpopulation abundance [12],z-score of subpopulation abundance [13],z-score of subpopulation abundance [14],z-score of subpopulation abundance [15],z-score of subpopulation abundance [16]
C[C@@H](O)[C@H]1C(=O)N2C(C(=O)O)=C([C@H]3CCCO3)S[C@H]12 [Faropenem Sodium],12.39 ± 0.088,-1.08,-0.03,1.08,0.32,0.29,-0.23,0.48,0.81,1.27,0.66,-0.7,0.59,0.85,,
CCN(CC)CC#CCOC(=O)C(O)(c1ccccc1)C1CCCCC1 (stereo unspecified) [Oxybutynin],12.5 ± 0.29,-0.02,-0.14,0.19,-0.43,-0.54,,,0.37,,-0.2,-0.46,0.54,-0.32,-0.47,1
CCOC(=O)c1c(CSc2ccccc2)n(C)c2cc(Br)c(O)c(CN(C)C)c12 [Arbidol HCl],12.6 ± 0.16,-0.66,-0.99,1.69,0.13,-0.24,-0.98,0.29,0.91,,0.12,0.87,0.09,-0.37,-0.66,0.15
OB1OCc2cc(F)ccc21 [Tavaborole (AN-2690)],14 ± 0.24,,0.22,-3.62,14.2,4.22,6.17,27.5,5.21,7.1,23.2,98,16.9,16.4,17.6,47.7
CC[C@@]1(O)C(=O)OCc2c1cc1n(c2=O)Cc2cc3cc(O)ccc3nc2-1 [Hydroxy Camptothecine],12.5 ± 0.14,,2.31,-5.21,3.18,-3.85,3.19,3.39,-4.32,-4.43,-1.2,1.86,-1.9,-1.35,,0.8
CCN(CC)CCOC(=O)c1ccc(N)cc1 [Procaine HCl],12.5 ± 0.25,0.84,-0.69,-0.15,-0.47,-0.34,0,-0.71,-0.49,,0.02,-0.24,-1.23,0.14,-0.7,0.26
CCc1cccc2c3c([nH]c12)C(CC)(CC(=O)O)OCC3 (stereo unspecified) [Etodolac],12.5 ± 0.19,,-0.55,0.62,-0.66,0.31,0.26,,-0.8,-0.43,-0.48,-0.82,-0.52,-0.9,-0.44,-0.89
Clc1ccc(C(Cn2ccnc2)OCc2csc3c(Cl)cccc23)c(Cl)c1 (stereo unspecified) [Sertaconazole nitrate],12.5 ± 0.29,-8.82,1.38,0.4,36.6,1.93,,0.2,14.5,-2.33,11.1,28.5,3.4,2.6,16.1,28.5
Nc1ccc(S(=O)(=O)Nc2ncccn2)cc1 [Sodium sulfadiazine],12.42 ± 0.059,-0.25,0.56,,-0.33,0.3,0.18,0.17,-0.58,,0.17,-0.23,-0.68,0.15,0.08,0.02
COc1cc(/C=C/C(=O)N2CCN(CC(=O)N3CCCC3)CC2)cc(OC)c1OC [Cinepazide maleate],12.6 ± 0.14,-0.19,-1.17,,-0.51,0.47,-1.06,-0.1,0.48,0.61,0.11,-0.01,-0.05,-0.41,,-0.53
CCC[S+]([O-])c1ccc2[nH]c(NC(=O)OC)nc2c1 (stereo unspecified) [Albendazole Oxide],12.4 ± 0.35,0.33,-0.98,0.49,-0.72,-0.51,-0.25,0.14,-0.21,0.18,-0.31,-0.85,0.36,-0.65,-0.18,
CC(C(=O)O)c1ccc2c(c1)Cc1cccnc1O2 (stereo unspecified) [Pranoprofen],12.56 ± 0.067,0.32,-0.28,0.43,-0.08,-0.35,-0.7,0.14,0.43,-0.93,-0.3,0.61,0.27,-0.12,,-0.06
C[N+]1(C)CCC(OC(=O)C(O)(c2ccccc2)C2CCCC2)C1 (stereo unspecified) [Glycopyrrolate],12.32 ± 0.11,-0.59,-0.73,1.42,-0.58,0.76,,-0.21,0.57,1.58,-0.14,0.17,0.23,,-0.5,-0.01
COc1ccc2[nH]c([S+]([O-])Cc3ncc(C)c(OC)c3C)nc2c1 (stereo unspecified) [Omeprazole],12.3 ± 0.19,,1.33,-1.23,1.65,0.12,0.56,0.37,0.46,,1.91,-0.19,-0.34,0.62,2.48,-0.03
